These results are taken from PubChem BioAssay AID2685 (National Center for Advancing Translational Sciences (NCATS), 2010).

The whole screen tested about 320,000 compounds, of which about 2,100 (0.66%) were called active. About 53% were inconclusive and are not listed. This is one part of a sample in which actives are shown more often than they occur. The call rests on the fitted dose curve; in most records, active means well fitted inhibition curve with a large enough effect in the signal ratio, with a control signal flat (not every such curve was filed as active); inconclusive means small, poorly fitted or top-dose-only effect, or effect the other way, or a change in a side signal; inactive means flat fitted curve, though single readings scatter; the % refers to the signal ratio.
Potency means the concentration at half of the fitted maximal effect.

The experiment in a line: qHTS Assay for Lipid Storage Modulators in Drosophila S3 Cells.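 On cell number change: cells counted by Cell Tracker Red CMTPX staining in the red channel.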 On lipid storage change, negative = inhibition: on the % scale 0 is the no-effect control and ±100 the full control effect. To be noted: BODIPY lipid droplet fluorescence, 18-24 h, cells fed with added oleic acid; cell number change: measured here: cell count max response; series mostly up to 46.1 µM; lipid storage change, negative = inhibition: at the top concentration. The gist of the method:
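Drosophila S3 cells got compounds at several concentrations plus oleic acid (400 uM solution). Laser-scanning cytometry with 488 nm excitation read lipid droplets at 500-530 nm and cells at 575-640 nm. Percent activity was relative to 20 uM Triacsin C.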
(In general: Quantitative high-throughput screening tests each substance at several concentrations.)
With `Cc1ccc(-c2nc(NCc3ccco3)n(C(=O)c3ccco3)n2)cc1`, the outcome was inactive and the cell number change is -0.0963%.

As for `COCc1ccc(C(=O)N(C)C2CCCN(Cc3ccccc3F)C2)o1` (stereo not drawn), the “lipid storage change, negative = inhibition” value was -23% (inactive) and the cell number change is -1.36%. On to `CC(C)Oc1ccc(C(=O)Nc2ccc3c(c2)n(C)c(=O)n3C)cc1`, for which the Potency is 18.4 µM (active) and the cell number change is -24.3%. Take `CN(CCNC(=O)c1cn(C)c2ccc(S(=O)(=O)N3CCCC3)cc2c1=O)CCc1ccccc1`: the “lipid storage change, negative = inhibition” value is 22.9% (inactive). Turning to `CCn1cc(C2=NOC(C(=O)Nc3ccc4c(c3)OCO4)C2)c(C)n1` (stereo not drawn), the Potency was 7.31 µM (active) and the cell number change is -25.4%.

Consider `CCCCN1C(=S)NC[C@@H]1Cc1cccc2ccccc12`, for which the “lipid storage change, negative = inhibition” value is 15.5% (inactive) and the cell number change is 2.45%. As for `O=C(NCc1ccccc1)c1ccc(Cl)nc1`, the “lipid storage change, negative = inhibition” value is 3.79% (inactive) and the cell number change was 10%. `CCOC(=O)C1CCN(C(=O)Cn2cc(C(=O)C3CC3)c3ccccc32)CC1`: the “lipid storage change, negative = inhibition” value was 10.5% (inactive) and the cell number change turned out to be 3.64%. Consider `CCOC(=O)N1CCN(C(=O)c2ccc3nc(N4CCCCC4)sc3c2)CC1`, for which the call was inactive and the cell number change worked out at -1.93%. As to `C/C(CS(=O)(=O)c1ccccc1)=N\O`, the “lipid storage change, negative = inhibition” value was -23.4% (inactive) and the cell number change came to -17.1%.

Turning to `CC1(C(=O)NCc2ccccc2)Oc2ccccc2NC1=O` (stereo not drawn), the Potency was 23.1 µM (active) and the cell number change amounted to -4.11%. On to `CC(=O)Nc1ccc2nc(NS(=O)(=O)c3ccc(C)cc3)sc2c1`, for which the “lipid storage change, negative = inhibition” value is 14.3% (inactive) and the cell number change is 2.04%. The corresponding values for `CC(SCc1ccccc1)C(=O)Nc1ccccc1-c1ccccc1` (stereo not drawn) are -6.56% (inactive) and 8.62%. Regarding `O=C(NCCCO)/C(=C\c1cn(-c2ccccc2)nc1-c1cccnc1)NC(=O)c1ccccc1`, the “lipid storage change, negative = inhibition” value was 19.7% (inactive) and the cell number change was found to be 19.4%. Consider `COCCn1c(Cc2ccccc2)nnc1SCC(=O)N1CCCC1=O`, for which the “lipid storage change, negative = inhibition” value was 10.9% (inactive) and the cell number change is 2.89%. In the case of `COc1ccc(C2(C(=O)Nc3ccc(C(=O)N4CCOCC4)cc3)CCOCC2)cc1`, the “lipid storage change, negative = inhibition” value is 9.82% (inactive) and the cell number change was 6.9%. For the compound `Cc1onc(-c2ccccc2Cl)c1C(=O)NCc1ccc(N2CCCC2=O)cc1`, the “lipid storage change, negative = inhibition” value is 4.57% (inactive) and the cell number change is -1.75%. Consider `Cc1ccc(-c2nnc(Sc3nc4ccccc4o3)c3ccccc23)cc1`, for which the “lipid storage change, negative = inhibition” value was 4.8% (inactive) and the cell number change amounted to -15.3%. For `Cc1cc(=O)oc2c(C)c(OCC(=O)N3CC[C@@]4(O)CCCC[C@H]4C3)ccc12`, the Potency was 16.4 µM (active) and the cell number change was 2.59%. As to `COc1cc(OC)cc(C(=O)NC(C)CNc2ccc(Cl)cc2[N+](=O)[O-])c1` (stereo not drawn), the Potency is 16.4 µM (active) and the cell number change is -19.1%.

As to `COC(=O)c1cc(-c2ccc(Br)cc2)c2c(=O)n(C)c(=O)n(C)c2n1`, the Potency is 20.6 µM (active) and the cell number change is -16.2%. As for `NC(=O)c1nsc(C(=O)N(CC(=O)NC2CCCC2)c2ccc(F)c(Cl)c2)c1N`, the Potency was 0.116 µM (active) and the cell number change came out at -7.14%. Take `COc1ccc(OCC(O)CN2CCCCCC2)cc1` (stereo not drawn): the “lipid storage change, negative = inhibition” value is -0.764% (inactive) and the cell number change is 9.25%. The corresponding values for `CC(=O)c1ccc(NC(=O)CN(C)CC(=O)Nc2cccc(F)c2)cc1` are 7.62% (inactive) and 10.5%. On the same counts, the results for `COc1ccc(C(=O)N2CCCC(C(N)=O)C2)cc1S(=O)(=O)N1CCOCC1` (stereo not drawn) are -1.8% (inactive) and 10.1%. Take `O=C1/C(=C/c2cccs2)SC(=S)N1CCCC(=O)N(CCO)c1ccccc1`: the “lipid storage change, negative = inhibition” value was -14.3% (inactive) and the cell number change is 6.09%. With `O=C(O)CC(C(=O)Nc1ccc(Cl)cc1Cl)C1CCCO1` (stereo not drawn), the “lipid storage change, negative = inhibition” value was 9.88% (inactive) and the cell number change amounted to 5.73%. Regarding `c1ccc(-c2nnc(-c3ccccc3)o2)cc1`, the “lipid storage change, negative = inhibition” value is -1.7% (inactive) and the cell number change is 0.828%. As to `CC(=O)C1=NN(c2ccc(Cl)cc2)C(c2ccc3c(c2)OCO3)N(C(C)=O)N1C` (stereo not drawn), the “lipid storage change, negative = inhibition” value was 10.1% (inactive) and the cell number change was 4.72%. As for `Cc1ccc(Cn2nc(C)c(NC(=O)CCCn3nc([N+](=O)[O-])c(Cl)c3C)c2C)cc1`, the Potency was 8.2 µM (active) and the cell number change turned out to be -28.1%.

For the compound `COc1ccc2c(c1)[nH]c1c(=O)n(N)cnc12`, the “lipid storage change, negative = inhibition” value was 8.27% (inactive) and the cell number change was 6.47%. With `Cn1nnnc1SCCNCc1ccccc1OCc1ccccc1`, the outcome was inactive and the cell number change is 16.4%. With `COc1ccc(S(=O)(=O)N2CCCCCC2)cc1C(=O)Nc1ccc(C)cn1`, the outcome was inactive. Regarding `CCOC(=O)N1CCN(S(=O)(=O)c2ccc3c(c2)SC(C)C(=O)N3)CC1` (stereo not drawn), the “lipid storage change, negative = inhibition” value is -9.6% (inactive) and the cell number change was -22.8%.

Consider `CCOC(=O)C1=C(COC(=O)c2cc(OC)c(OC)c(OC)c2)NC(=O)NC1C` (stereo not drawn), for which the “lipid storage change, negative = inhibition” value is 4.7% (inactive) and the cell number change was -11.6%.

Turning to `CCCCc1cc(=O)oc2c(C)c(OCC(=O)NCCN3CCOCC3)ccc12`, the Potency was 8.2 µM (active) and the cell number change was -17%.

Turning to `O=C1ON=C(c2ccccc2)/C1=C/c1ccccc1`, the result was inactive and the cell number change is -8.78%. As to `O=C(/C=C\c1ccc2c(c1)OCO2)CC1(O)C(=O)Nc2ccccc21` (stereo not drawn), the “lipid storage change, negative = inhibition” value was 4.36% (inactive) and the cell number change was 10.9%.

As to `Nc1nnnn1CC(=O)OCc1cccc(Br)c1`, the Potency was 2.06 µM (active) and the cell number change was 4.89%. With `Cc1ccc(CS(=O)(=O)CCC(=O)NCc2ccc(F)cc2)cc1`, the “lipid storage change, negative = inhibition” value is 0.549% (inactive) and the cell number change was 22.6%.

As to `CN(C(=O)C1CCC(=O)N(Cc2ccccc2F)C1)C1CCOCC1` (stereo not drawn), the result was inactive and the cell number change stood at 7.76%. Consider `Cc1nn(S(=O)(=O)N2CCOCC2)c(C)c1Br`, for which the “lipid storage change, negative = inhibition” value is -9.45% (inactive) and the cell number change amounted to -1.55%. With `CSc1ccccc1OCc1cc(C(=O)N(C)CC2COCCO2)no1` (stereo not drawn), the “lipid storage change, negative = inhibition” value is -7.6% (inactive) and the cell number change was 5.77%. Consider `CCCCC(=O)NC(c1ccc(C(C)C)cc1)c1ccc2cccnc2c1O` (stereo not drawn), for which the Potency is 18.4 µM (active) and the cell number change was -28.4%.

Turning to `COc1ccc(CCNC(=O)CC2Nc3cc(C)c(C)cc3NC2=O)cc1OC` (stereo not drawn), the call was inactive and the cell number change was 21.5%.
